Test results: PubChem BioAssay (Tox21)
Results filed as inconclusive are left out. Activity calls are given as the source filed them. Unless noted, calls come from the whole dose curve; as a rule, active = well fitted curve in the direction sought with a large enough effect in the repeat runs; inconclusive = weak or mixed curves; inactive = no such curve, though single readings can be large; an effect the other way counts as inactive or inconclusive.

Assays:
[1] = molecular target: Thyrotropin receptor (Homo sapiens) (UniProt P16473); assay: qHTS assay to identify small molecule antagonists of the thyroid stimulating hormone receptor (TSHR) signaling pathway (AID 1259385; calls by dose curve; note: nearly all actives have a fitted effect of over 20% in size; note: potency is the fitted concentration of half-maximal effect)
Thyrotropin receptor (Homo sapiens), sequence (P16473 whole entry, looked up): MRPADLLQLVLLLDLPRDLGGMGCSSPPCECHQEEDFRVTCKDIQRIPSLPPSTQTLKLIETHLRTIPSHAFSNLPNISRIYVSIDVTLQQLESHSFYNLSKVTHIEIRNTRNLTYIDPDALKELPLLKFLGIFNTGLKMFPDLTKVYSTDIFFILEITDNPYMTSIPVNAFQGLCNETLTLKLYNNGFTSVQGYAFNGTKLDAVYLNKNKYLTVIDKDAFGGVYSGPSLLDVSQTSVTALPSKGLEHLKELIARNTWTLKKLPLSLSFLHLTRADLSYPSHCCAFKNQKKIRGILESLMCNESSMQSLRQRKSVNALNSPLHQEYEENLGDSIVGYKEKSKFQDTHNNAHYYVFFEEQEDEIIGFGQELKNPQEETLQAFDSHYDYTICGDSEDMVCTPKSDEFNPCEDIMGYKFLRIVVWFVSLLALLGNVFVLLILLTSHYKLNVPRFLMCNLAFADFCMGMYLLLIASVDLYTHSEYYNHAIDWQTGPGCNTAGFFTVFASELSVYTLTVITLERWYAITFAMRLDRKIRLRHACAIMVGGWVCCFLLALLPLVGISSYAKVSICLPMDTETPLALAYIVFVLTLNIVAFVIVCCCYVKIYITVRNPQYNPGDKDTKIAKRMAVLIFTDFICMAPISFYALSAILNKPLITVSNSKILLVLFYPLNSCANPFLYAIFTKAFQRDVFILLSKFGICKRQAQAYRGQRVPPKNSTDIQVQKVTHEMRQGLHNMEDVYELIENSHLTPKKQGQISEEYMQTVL
Procedure, shortened: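 Antagonist mode: compound-treated TSHR-expressing HEK293 cells were stimulated with 1.5 ng/mL TSH (final) in presence of Ro20-1724 for 30 min at RT. HTRF cAMP detection after 1 h; each compound tested at 15 concentrations, triplicate.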

[2] = qHTS assay to identify small molecule agonists of the estrogen receptor alpha (ER-alpha) signaling pathway in the presence of an antagonist - cell viability counter screen (AID 1259386);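 note: cells exposed to compounds for 22 h at 37 °C before the viability read; nearly all actives have a fitted effect of over 30% in size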; note: potency is the fitted concentration of half-maximal effect
Procedure, shortened: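 Viability counter screen using VM7Luc4E2 (full-length ER-alpha, four ERE-luciferase). The cells were treated with compounds alongside ICI-182,780 10.0nM for 22hr, and live-cell protease fluorescence was quantified with CellTiter-Fluor.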

[3] = molecular target: Progesterone receptor (Homo sapiens) (UniProt P06401); assay: qHTS assay to identify small molecule antagonists of the progesterone receptor (PR) signaling pathway (AID 1346795; active = well fitted inhibition curve with a large enough effect in the signal ratio in the repeat runs, not every such curve was filed as active; the % refers to the signal ratio; note: potency is the fitted concentration of half-maximal effect)
Progesterone receptor (Homo sapiens), sequence (P06401 whole entry, looked up): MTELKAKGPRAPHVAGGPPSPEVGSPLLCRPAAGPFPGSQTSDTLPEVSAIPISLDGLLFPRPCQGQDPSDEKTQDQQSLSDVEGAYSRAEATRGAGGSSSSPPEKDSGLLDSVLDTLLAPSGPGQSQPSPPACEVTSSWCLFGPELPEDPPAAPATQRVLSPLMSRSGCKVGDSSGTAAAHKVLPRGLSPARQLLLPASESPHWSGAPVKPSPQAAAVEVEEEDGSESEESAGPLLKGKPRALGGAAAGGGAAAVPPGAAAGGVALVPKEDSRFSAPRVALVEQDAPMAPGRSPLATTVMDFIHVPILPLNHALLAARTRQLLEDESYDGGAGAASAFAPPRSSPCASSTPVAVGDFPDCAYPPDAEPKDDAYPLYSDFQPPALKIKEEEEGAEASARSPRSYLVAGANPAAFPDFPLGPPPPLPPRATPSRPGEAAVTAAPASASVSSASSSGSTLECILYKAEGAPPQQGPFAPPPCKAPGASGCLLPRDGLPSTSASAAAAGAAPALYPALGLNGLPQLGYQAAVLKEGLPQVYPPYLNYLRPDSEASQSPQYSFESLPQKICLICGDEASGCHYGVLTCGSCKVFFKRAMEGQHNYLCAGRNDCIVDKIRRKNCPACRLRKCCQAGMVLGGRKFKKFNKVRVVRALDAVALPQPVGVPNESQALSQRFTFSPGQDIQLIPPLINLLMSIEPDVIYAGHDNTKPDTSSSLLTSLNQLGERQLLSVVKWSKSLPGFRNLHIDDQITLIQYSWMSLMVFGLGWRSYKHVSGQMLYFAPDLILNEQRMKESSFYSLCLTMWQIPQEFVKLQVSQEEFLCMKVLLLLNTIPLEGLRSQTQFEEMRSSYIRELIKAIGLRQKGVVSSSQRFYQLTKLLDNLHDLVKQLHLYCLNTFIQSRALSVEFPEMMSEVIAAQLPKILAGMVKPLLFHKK
Procedure, shortened: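 Inhibition of R5020-induced (1 nM final) beta-lactamase reporter signal in PR-UAS-bla HEK293T cells was scored by FRET fluorescence after overnight (16 hr) compound treatment.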

[4] = qHTS assay to identify small molecule agonists of the TGF-beta/Smad signaling pathway - cell viability counter screen (AID 1346829); note: top concentration of the series differs between compounds; nearly all actives have a fitted effect of over 45% in size
Procedure, shortened: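 SBE-bla HEK 293T cells plated overnight, compound exposure 5 hr at 37 C. Viability read in the same wells by CellTiter-Glo luminescence after 30 min at room temperature, following the beta-lactamase read.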

[5] = qHTS assay to identify small molecule agonists of the TGF-beta/Smad signaling pathway (AID 1346859; active = well fitted activation curve with a large enough effect in the signal ratio in the repeat runs, not every such curve was filed as active; the % refers to the signal ratio; note: series mostly up to about 77 µM)
Procedure, shortened: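 Stable Smad binding element-beta-lactamase HEK 293T cells; 5 hr compound exposure at 37 C under 5% CO2; 2 hr room-temperature substrate step; fluorescence excited at 405 nm, collected at 460 nm and 530 nm.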

[6] = molecular target: Thyrotropin-releasing hormone receptor (Homo sapiens) (UniProt P34981); assay: qHTS assay to identify small molecule antagonists of the thyrotropin-releasing hormone receptor (TRHR) signaling pathway (AID 1346877; active = well fitted inhibition curve with a large enough effect in the repeat runs, not every such curve was filed as active; note: series mostly up to about 51 µM)
Thyrotropin-releasing hormone receptor (Homo sapiens), sequence (P34981 whole entry, looked up): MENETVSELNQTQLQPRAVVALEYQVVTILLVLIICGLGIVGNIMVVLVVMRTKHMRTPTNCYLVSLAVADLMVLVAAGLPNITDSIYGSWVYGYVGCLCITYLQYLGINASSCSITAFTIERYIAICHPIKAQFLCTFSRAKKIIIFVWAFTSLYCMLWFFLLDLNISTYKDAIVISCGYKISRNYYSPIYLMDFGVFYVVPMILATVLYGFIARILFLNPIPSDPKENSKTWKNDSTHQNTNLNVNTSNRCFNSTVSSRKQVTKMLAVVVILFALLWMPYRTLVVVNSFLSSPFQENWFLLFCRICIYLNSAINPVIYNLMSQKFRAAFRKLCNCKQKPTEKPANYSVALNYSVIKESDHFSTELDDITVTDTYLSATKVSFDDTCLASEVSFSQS
Procedure, shortened: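 Following an 18 h incubation at 37 °C and a 2 h calcium dye load, TRHR-HEK293 cells were exposed to compound (5 min, room temperature) and challenged with TRH, 1 nM final.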

[7] = qHTS assay to identify small molecule antagonists of the TGF-beta/Smad signaling pathway - cell viability counter screen (AID 1346824); note: nearly all actives have a fitted effect of over 50% in size
Procedure, shortened: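 Cytotoxicity counter-screen run in the same wells as the beta-lactamase Smad reporter read: CellTiter-Glo luminescence after 30 min at room temperature. HEK 293T SBE-bla cells had 5 hr compound exposure at 37 C with TGF-beta1 (0.25 ng/mL stock).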

[8] = qHTS assay to identify small molecule antagonists of the progesterone receptor (PR) signaling pathway - cell viability counter screen (AID 1346798); note: nearly all actives have a fitted effect of over 50% in size; note: potency is the fitted concentration of half-maximal effect
Procedure, shortened: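 ATP content as viability readout: CellTiter-Glo luminescence, 30 min room temperature, in PR-UAS-bla HEK293T cells after 16 hr compound/R5020 treatment at 37C and 5% CO2.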

[9] = qHTS assay to identify small molecule agonists of the progesterone receptor (PR) signaling pathway - cell viability counter screen (AID 1346799; calls by dose curve; note: nearly all actives have a fitted effect of over 45% in size; note: potency is the fitted concentration of half-maximal effect)
Procedure, shortened: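 Cytotoxicity in PR-bla HEK293T cells: 16 h compound, 37C; CellTiter-Glo added post-FRET read; luminescence after 30 min RT.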

Measured: Potency

CCOC(=O)C1=C(C)NC(C)=C(C(=O)OC)C1c1cccc(Cl)c1Cl (configuration not stated)
active: [3] 3.76 µM
inactive: [1] | [2] | [4] | [5] | [6]

O=[N+]([O-])c1cc(C2CCCCC2)c(O)c([N+](=O)[O-])c1
active: [2] 15.3 µM | [3] 24.3 µM
inactive: [1] | [7] | [4]

C[C@H]1C[C@H](O)c2ccsc2S1(=O)=O
not listed: [7]
inactive: all other assays above

CCC=CC#N
not listed: [3] | [6]
inactive: all other assays above

COc1ccc(OC(=O)N(CC(=O)O)Cc2ccc(OCCc3nc(-c4ccccc4)oc3C)cc2)cc1
not listed: [5] | [8]
inactive: all other assays above

OCCN1CCN(CCCN2c3ccccc3Sc3ccc(Cl)cc32)CC1
active: [1] 29.8 µM | [8] 23.7 µM | [9] 13.3 µM
not listed: [3]
inactive: all other assays above

Cc1cscn1
not listed: [6]
inactive: all other assays above

CC1=Nc2ccc3ccccc3c2C1(C)C
active: [8] 12.2 µM | [9] 24.3 µM
not listed: [3] | [5]
inactive: all other assays above

c1ccc2c(c1)CCc1ccccc1N2
not listed: [3]
inactive: all other assays above

CC1CC(C)C(=O)C1=O (configuration not stated)
inactive: all assays above

COC(=O)CS
inactive: all assays above

CC1(CN2CCC(n3c(=O)[nH]c4ccccc43)CC2)OCc2ccccc2-n2cccc21 (configuration not stated)
inactive: [1] | [2] | [7] | [4] | [5]

C[C@@H](O)[C@H]1C(=O)N2C(C(=O)O)=C([C@H]3CCCO3)S[C@H]12
not listed: [3]
inactive: all other assays above

C=CC(C)(CCC=C(C)C)OC(=O)CC(C)C (configuration not stated)
not listed: [3] | [6]
inactive: all other assays above

CC(CCC(=O)O)C(=O)O (configuration not stated)
inactive: all assays above

CC1(C)[C@@H](OC(=O)CCC(=O)O)CC[C@]2(C)[C@H]3C(=O)C=C4[C@@H]5C[C@@](C)(C(=O)O)CC[C@]5(C)CC[C@@]4(C)[C@]3(C)CC[C@@H]12
not listed: [8]
inactive: all other assays above

O=C(/C=C/c1ccc(O)c(O)c1)O[C@@H]1C[C@@](OC(=O)/C=C/c2ccc(O)c(O)c2)(C(=O)O)C[C@@H](O)[C@@H]1O
not listed: [4] | [9]
inactive: all other assays above

CC(=O)NC1(c2cccc(F)c2)CCN(CC[C@@]2(c3ccc(Cl)c(Cl)c3)CN(c3ccccc3)C(=O)CO2)CC1
active: [3] 48.7 µM | [8] 38.7 µM | [9] 21.7 µM
not listed: [5]
inactive: all other assays above

O=C=Nc1ccc(Cl)c(Cl)c1
active: [9] 23.9 µM
inactive: [1] | [2] | [7] | [4] | [5]

NC1[C@H]2CN(c3nc4c(cc3F)c(=O)c(C(=O)O)cn4-c3ccc(F)cc3F)C[C@@H]12 (some centres not stated)
inactive: [1] | [2] | [9] | [4] | [5]

CCOC(C)=O
not listed: [5]
inactive: all other assays above

CC(CN(C)C)C(C)(O)Cc1ccc(Cl)cc1 (configuration not stated)
active: [9] 16.8 µM
not listed: [5]
inactive: all other assays above

CO/N=C(/C(=O)N[C@@H]1C(=O)N2C(C(=O)O)=C(COC(N)=O)CS[C@H]12)c1ccco1
not listed: [3]
inactive: all other assays above

O=C1c2ccccc2C(=O)C1c1ccc(Br)cc1
not listed: [3] | [6]
inactive: all other assays above

O=c1cc(-c2ccccc2)oc2cc(O)cc(O)c12
active: [2] 48.6 µM
inactive: [1] | [7] | [4]

CC(C)C[C@H](NC(=O)[C@H](CCc1ccccc1)NC(=O)CN1CCOCC1)C(=O)N[C@@H](Cc1ccccc1)C(=O)N[C@@H](CC(C)C)C(=O)[C@@]1(C)CO1
not listed: [3] | [9]
inactive: all other assays above

OC1(c2ccccc2)CCNCC1
not listed: [3]
inactive: all other assays above

C=C1C[C@@]23CC[C@H]4[C@@](C)(CCC[C@@]4(C)C(=O)O[C@@H]4O[C@H](CO)[C@@H](O)[C@H](O)[C@H]4O)[C@@H]2CC[C@]1(O[C@@H]1O[C@H](CO)[C@@H](O)[C@H](O[C@@H]2O[C@H](CO)[C@@H](O)[C@H](O)[C@H]2O)[C@H]1O[C@@H]1O[C@H](CO)[C@@H](O)[C@H](O)[C@H]1O)C3
not listed: [4]
inactive: all other assays above

CCCCCCCCOc1ccc(C(=O)O)cc1
active: [3] 48 µM
not listed: [8] | [9]
inactive: all other assays above

CCOc1ccccc1O[C@H](c1ccccc1)[C@H]1CNCCO1
not listed: [6] | [9]
inactive: all other assays above

CCc1ccccc1
not listed: [3] | [4]
inactive: all other assays above

OCCOCC#CCOCCO
not listed: [4]
inactive: all other assays above

CNC(=O)c1cnn(-c2nc(N)c3ncn([C@@H]4O[C@H](CO)[C@@H](O)[C@H]4O)c3n2)c1
not listed: [4] | [6] | [8]
inactive: all other assays above

CCCCOc1ccc(OCCCN2CCOCC2)cc1
inactive: [1] | [2] | [8] | [9] | [7]

CC(=O)OCC[N+](C)(C)C
inactive: all assays above

C[C@]1(Cn2ccnn2)[C@H](C(=O)O)N2C(=O)C[C@H]2S1(=O)=O
not listed: [3] | [6]
inactive: all other assays above

CCCCCCCCCI
not listed: [6]
inactive: all other assays above
